Measurements from PubChem BioAssay AID628 (Vanderbilt High Throughput Screening Facility, 2007).
In all, about 64,000 compounds went through this assay and about 2,200 (3.4%) were called active.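 The calls were made as follows: active = calcium fluorescence response, raw or row-and-column corrected B-score, differing from the plate sample mean either way at a set confidence level, mostly lower; inactive = the rest.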 The entries come from a sample that favours actives as a whole.

molecular target: Muscarinic acetylcholine receptor M1 (Rattus norvegicus) (UniProt P08482); assay: antagonists of rat M1 muscarinic receptor (AID 628); conditions: CHO-M1 cells, Fluo-4 calcium, ACh EC80 antagonist mode; at 10 µM; hits give low values
Sequence (P08482 whole entry, looked up): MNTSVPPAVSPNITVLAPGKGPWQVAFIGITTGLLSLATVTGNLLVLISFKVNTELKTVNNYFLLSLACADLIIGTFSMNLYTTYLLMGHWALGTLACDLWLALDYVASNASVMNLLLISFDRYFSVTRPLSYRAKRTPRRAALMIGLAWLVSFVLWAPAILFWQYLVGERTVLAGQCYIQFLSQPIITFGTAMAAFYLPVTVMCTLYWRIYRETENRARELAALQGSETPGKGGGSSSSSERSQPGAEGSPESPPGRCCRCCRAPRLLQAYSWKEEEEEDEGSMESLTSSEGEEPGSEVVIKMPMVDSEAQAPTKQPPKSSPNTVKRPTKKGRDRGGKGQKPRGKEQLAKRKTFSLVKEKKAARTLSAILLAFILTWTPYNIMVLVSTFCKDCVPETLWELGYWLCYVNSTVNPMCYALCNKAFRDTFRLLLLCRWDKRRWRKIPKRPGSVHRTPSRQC

SMILES	B-score
O=C(NCCC1=CCCCC1)C1CCN(Cc2cnn(-c3ccccc3)c2-n2cccc2)CC1	-1.39 (inactive)
CCOC(=O)C1CCN(C(=O)C2CCN(S(=O)(=O)c3c(C)noc3C)CC2)CC1	0.0324 (inactive)
N#Cc1ccc(OCCN2C(=O)NC3(CCSC3)C2=O)cc1 (stereo unspecified)	0.213 (inactive)
Cc1ccc(Cn2c(NC(=O)c3ccco3)nc3ccccc32)cc1	0.141 (inactive)
Cc1ccc(S(=O)(=O)Nc2ccccc2CNc2c(C)n(C)n(-c3ccccc3)c2=O)cc1	0.193 (inactive)
CCCc1[nH]nc2c1C(c1ccc(OC)c(Cn3nc(C)c(Br)c3C)c1)C(C#N)=C(N)O2 (stereo unspecified)	-0.527 (inactive)
CN(C)S(=O)(=O)c1ccc(Oc2ccc(S(=O)(=O)N(C)C)cc2)cc1	-0.154 (inactive)
COc1ccccc1OCCC(=O)OCC(=O)NC(=O)NC(C)(C)C	-0.989 (inactive)
Cn1c(=O)c2c(nc(Br)n2CCSc2nc3ccccc3o2)n(C)c1=O	0.536 (inactive)
CC(=O)N1CCN(C(=O)Nc2cccc(C(F)(F)F)c2)CC1	-0.154 (inactive)
CCOC(=O)C1CCN(c2ncnc3c2oc2ccc(Br)cc23)CC1	1.09 (inactive)
CCOC(=O)c1c(C)[nH]c(C(=O)COc2ccc3c(c2)OCO3)c1C	-0.104 (inactive)
CC12CN(Cc3ccccc3)CC(C)(CN(Cc3ccccc3)C1)C2=NO	-8.41 (active)
Cc1cc(C)c2[nH]c(=O)c(C(c3nnnn3Cc3ccc4c(c3)OCO4)N3CCCC3)cc2c1 (stereo unspecified)	0.419 (inactive)
COC(=O)c1cn(-c2ccccc2)nc1-c1cccnc1	-0.00204 (inactive)
COCCCNC(=O)Cn1cc(C(=O)C2CC2)c2ccccc21	1.18 (inactive)
COC(=O)C1=CN(C)C=C(C(=O)OC)C1c1ccc(Cl)cc1Cl	1.15 (inactive)
Cc1ccc(C(=O)NC2CC(C)(C)NC(C)(C)C2)c(C)c1	0.35 (inactive)
Cc1coc2c(O)cc3c(c12)OC1(N2CCCCC2)C(=O)NCCCC31 (stereo unspecified)	0.313 (inactive)
O=C(O)c1ccc(NS(=O)(=O)c2cccc3nsnc23)cc1	1.18 (inactive)
CC(=O)CSc1nnc(CSc2ncccn2)n1C1CCCCC1	0.586 (inactive)
O=C(O)c1ccc(-n2cccc2)cc1O	-0.249 (inactive)
CCCCN(CC)C(=O)CN(C)S(=O)(=O)c1cccc2nsnc12	-0.0458 (inactive)
N#Cc1c(NC(=O)CCCN2C(=O)c3ccccc3C2=O)oc(-c2ccccc2)c1-c1ccccc1	2.29 (active)

SMILES	B-score
CCCN(CCC)CCNC(=O)c1cc2c(C)nc3ccccc3c2o1	0.00891 (inactive)
Cc1cc(NC(=O)COc2ccc(Cl)cc2Cl)n(CCC#N)n1	-0.163 (inactive)
Cc1ccccc1OCC(=O)Nc1ccc(N2CCN(C(=O)C(C)C)CC2)c(Cl)c1	-1.61 (inactive)
C=CCOc1ccc(/C=N/n2cncn2)cc1OC	0.195 (inactive)
CCOC(=O)Cc1csc(NC(=O)CSc2nc(C)cc(=O)[nH]2)n1	-0.287 (inactive)
CCC(C)(NC(=O)c1ccccn1)C(=O)NC1CCCCC1 (stereo unspecified)	-3.41 (active)
O=C(CC(NCCN1CCOCC1)C(=O)O)Nc1cccc(Cl)c1 (stereo unspecified)	-0.31 (inactive)
O=C1CCCC2=C1C(c1cccs1)n1nc(SCc3ccccc3)nc1N2 (stereo unspecified)	1.97 (inactive)
Cn1c(=O)c2c(nc(OCc3cccnc3)n2Cc2ccccc2)n(C)c1=O	-0.0901 (inactive)
O=C(Nc1cccnc1)c1noc2c1CCCCC2	2.01 (active)
CC(=C1C(=O)c2ccccc2C1=O)N1CCN(c2ccccn2)CC1	0.0748 (inactive)
Cc1nc(NCCN)c(C#N)c2c1COC(C)(C)C2	0.614 (inactive)
O=C1NC(Nc2nc3ccccc3s2)(C(F)(F)F)C(=O)N1C1CCCCC1 (stereo unspecified)	-3.66 (active)
CC(=O)Nc1ccc(NC(=O)CN2CCCC(C)C2)c(Cl)c1 (stereo unspecified)	-1.15 (inactive)
CCCCOC(=O)Nc1nccs1	0.0324 (inactive)
Cc1cccc2cc(CN(Cc3cccs3)C(c3nnnn3C3CCCC3)C(C)C)c(=O)[nH]c12 (stereo unspecified)	0.279 (inactive)
CCOC(=O)N1CCN(C(=O)C2CCCN(c3ncnc4c3sc3cccc(F)c34)C2)CC1 (stereo unspecified)	-6.95 (active)
O=C(NCCc1ccc2c(c1)OCCO2)c1cc2ccccc2o1	-3.3 (active)
Cc1cc(C)n(-c2nc(SCC(=O)N3CCCC3)c3c4c(sc3n2)CCCC4)n1	-2.83 (active)
COc1ccc(C(=O)NCCc2ccc(S(N)(=O)=O)cc2)cc1OC	-0.216 (inactive)
Cc1cc(Cl)c(S(=O)(=O)NCc2cccnc2)cc1OCC(N)=O	0.63 (inactive)
O=C(CCS(=O)(=O)c1ccccc1)Nc1nc2c(s1)CCCC2	1.02 (inactive)
CCOC(=O)C1CCN(C(=O)Nc2ccc(Cl)cc2)CC1	-0.00301 (inactive)
C1=C(N2CCOCC2)/C(=C/c2nc3ccccc3[nH]2)CC1	0.998 (inactive)

SMILES	B-score
COc1cccc(NC(=O)Cn2cnc3sc(C)c(S(=O)(=O)N4CCN(C)CC4)c3c2=O)c1	0.144 (inactive)
O=C(NCCCN1CCCCCC1)C1CC(=O)N(C2CCCC2)C1 (stereo unspecified)	-2.1 (active)
O=C(NC1=NCCS1)c1ccc(Cl)s1	-2.35 (active)
CSCCC(NC(N)=O)C(=O)N(C)CC(=O)Nc1ccc(C)cc1 (stereo unspecified)	-0.414 (inactive)
CCC(=O)c1ccc(OCC(O)CN2CC(C)OC(C)C2)cc1 (stereo unspecified)	0.0196 (inactive)
CCOc1ccccc1C(=O)NCCCn1ccnc1	-0.947 (active)
Cc1ccsc1C(=O)OCC(=O)c1cc(C)n(CC2CCCO2)c1C (stereo unspecified)	-0.425 (inactive)
CCCc1[nH]nc2c1C(c1c(C)nn(-c3ccccc3)c1Cl)C(C#N)=C(N)O2 (stereo unspecified)	-0.557 (inactive)
Cc1ccccc1C(OCC(O)CN1CCCCC1CCO)c1ccccc1 (stereo unspecified)	-3.65 (active)
Cc1ccc(NC(=O)N2CCC(C(=O)NCc3ccc(F)cc3)CC2)cc1	0.137 (inactive)
CCCCN(CCCC)C(=O)CCS(=O)(=O)c1ccc2c(c1)n(C)c(=O)c(=O)n2C	-3.55 (active)
COC(=O)Nc1c(C)n(C)n(-c2ccccc2)c1=O	-0.678 (inactive)
Cc1cc(C(=O)COC(=O)c2cccs2)c(C)n1-c1c(C)n(C)n(-c2ccccc2)c1=O	-1.28 (inactive)
CCOC(=O)CSc1nc2sc3c(c2c(=O)[nH]1)CC(C)(C)OC3	1.04 (inactive)
O=C(c1cccc(S(=O)(=O)N2CCOCC2)c1)N1CCOCC1	0.238 (inactive)
COc1cccc(OCCOc2cccc(/C=N/n3cnnc3)c2)c1	-2.76 (active)
Cc1cc(N2C(=O)C(=O)/C(=C(/O)c3ccc(Cl)cc3)C2c2cccc(Br)c2)no1 (stereo unspecified)	0.0445 (inactive)
CCN(CC)C(=O)CCC(=O)Nc1ccc(C(=O)OC)cc1	-0.0517 (inactive)
CCc1ccc2oc(=O)cc(CN3CCCCC3C)c2c1 (stereo unspecified)	-0.803 (inactive)
Cn1c(=NC(=O)C2CC2)sc2cc(F)cc(F)c21	-2.24 (inactive)
Cc1ccc(S(=O)(=O)N2CCC(N3CCCCCC3)CC2)cc1	-0.781 (inactive)
COCCNCCOCCOc1cccc(OC)c1	0.826 (inactive)
CCOC(=O)c1c(NC(=O)CSc2nnc(CN3CCOCC3)n2C)sc2c1CCCC2	-2.5 (active)
O=C(c1ccc(-n2cnnn2)cc1)N1CCN(C(c2ccccc2)c2ccccc2)CC1	-10.9 (active)

SMILES	B-score
CC(=O)Oc1cc2c(C(=O)NCCN3CCOCC3)c(C)oc2c2ccccc12	-0.671 (inactive)
CC12CCC(C(=O)N(CCC#N)CCC#N)(CC1=O)C2(C)C (stereo unspecified)	0.00852 (inactive)
O=C(c1ccco1)N1CCN(c2cccc(Cl)c2)CC1	-0.702 (inactive)
N#CCCN1CCN(S(=O)(=O)c2ccc(S(=O)(=O)NC3CC3)cc2)CC1	-0.837 (inactive)
Cc1c(C(=O)OCC(=O)N(CCC#N)c2ccccc2)oc2c1ccc1ccccc12	0.252 (inactive)
Brc1ccc(Nc2c3c(nc4ncnn24)CCC3)cc1	0.669 (inactive)
O=C(CN1CCN(c2ccc(F)cc2)CC1)Nc1cccc(C(F)(F)F)c1	-1.83 (inactive)
CCC(C(=O)OCCN(CC)CC)c1ccccc1 (stereo unspecified)	-11.7 (active)
Cc1cccn2c(=O)c3cc(C#N)c(=O)n(CCCN4CCOCC4)c3nc12	-0.356 (inactive)
CCOc1cc(S(=O)(=O)NCc2ccc3c(c2)OCO3)ccc1F	0.637 (inactive)
COc1cc(-c2nn3c(-c4cccc(C)c4)nnc3s2)cc(OC)c1OC	0.799 (inactive)
CC(=O)OC(C(=O)NC1CCCCC1)c1ccccc1 (stereo unspecified)	0.565 (inactive)
O=c1c2c(nc3n1CCCCC3)sc1c(O)cccc12	-0.992 (inactive)
O=C(CCCn1c(=O)[nH]c2cc(Cl)ccc2c1=O)NCCN1CCN(c2ccccc2)CC1	12.4 (active)
CC(=O)Nn1cc2c(=O)n(C)c(=O)n(C)c2c1	0.526 (inactive)
CCOC(=O)N1CCC(Nc2c(NCCN3CCN(c4cccc(Cl)c4)CC3)c(=O)c2=O)CC1	0.00829 (inactive)
N=c1c2c3c(sc2ncn1N)CCCCC3	1.08 (inactive)
CCCC(=O)Nc1ccc(Cl)c(NC(=O)c2ccc(Br)o2)c1	0.768 (inactive)
CCN1CCN(C(=O)CN(C)S(=O)(=O)c2ccc(OC)cc2)CC1	0.444 (inactive)
CC(=O)c1c(N)n(C)c(=O)n(C)c1=O	0.343 (inactive)
N#CNC1=NCN(CCc2ccccc2)CN1	-0.391 (inactive)
c1ccc(-c2nnc3n2NC(c2ccc4c(c2)OCO4)S3)cc1 (stereo unspecified)	-0.212 (inactive)
CCn1cc(NC(=O)Nc2ccc(OC)c(OC)c2)c(C(N)=O)n1	-0.416 (inactive)
c1ccc(-c2cc(-c3nnc4sc(-c5ccccn5)nn34)[nH]n2)cc1	-2.66 (active)
